Experimental findings from PubChem BioAssay (NCI) are described below.

SMILES strings stand for the structures. The panel holds about 83,000 compounds, 20% with a hit somewhere; the sample as a whole holds those more often.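 Assay: single dose, 48 h. Readout: percent growth (0 = no net growth; negative = cell death). Active: <10.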 Unmarked numbers belong to inactive results. Active and inactive are the calls of the source.

Among the test systems are NCI-H23 lung; NCI-H226 lung; NCI-H322M lung; HOP-62 NSCLC; NCI-H460 lung; HOP-92 NSCLC; NCI-H522 lung; A549/ATCC NSCLC; 786-0 renal; COLO 205 colon.
Common to all, as to assay: NCI-60 one-dose screen, 48 h (100 = growth as untreated, 0 = no growth, -100 = all killed)
Settings in all cases: 10 µM unless noted

In the case of `CCOC(=O)c1csc(NC(=O)COc2cccc(/C=C3\Oc4cc(OC)ccc4C3=O)c2)n1`, the growth with NCI-H23 lung was 90.7%; in the assay on NCI-H226 lung, 89.5%; with NCI-H322M lung, 99.7%; with HOP-62 NSCLC it was 125%; in the assay on NCI-H460 lung it was 107%; in the assay with HOP-92 NSCLC, 62.6%. Besides, the growth with NCI-H522 lung was 49.8%; with A549/ATCC NSCLC it was 94%; in the assay with 786-0 renal, 110%; in the assay with COLO 205 colon, 110%.
For `O=C1CC(N2C(=O)/C(=C/C(Cl)=C\c3ccc([N+](=O)[O-])cc3)SC2=S)C(=O)N1c1ccc(O)cc1` (configuration not stated), the growth in the assay on NCI-H23 lung was -41.7% (active); in the assay on NCI-H226 lung, -64% (active); with NCI-H322M lung, 12.2%; in the assay with HOP-62 NSCLC, 5.91% (active); with NCI-H460 lung, 0.922% (active); with NCI-H522 lung it was -24.1% (active). Moreover, the growth with A549/ATCC NSCLC was 15.6%; in the assay on 786-0 renal, -3.2% (active); with COLO 205 colon it was -42.9% (active).
Turning to `CCc1c2c(nc3ccc(OC(=O)NCc4ccc(B5OC(C)(C)C(C)(C)O5)cc4)cc13)-c1cc3c(c(=O)n1C2)COC(=O)[C@]3(O)CC`, the growth with NCI-H23 lung was -28.3% (active); in the assay with NCI-H226 lung, -65.4% (active); in the assay with NCI-H322M lung, 5.73% (active); with HOP-62 NSCLC it was -5.68% (active); in the assay on NCI-H460 lung, -16.7% (active); with NCI-H522 lung, -23.2% (active). The figures for the growth in the assay with A549/ATCC NSCLC, in the assay on 786-0 renal and with COLO 205 colon were 4.61% (active), 6.78% (active) and 7.58% (active), respectively.
Turning to `CCCCCCCCn1ccc2cc(NC(=O)Cn3cc(CN4CCCC4)nn3)ccc21`, the growth in the assay with NCI-H23 lung was 87.3%; in the assay on NCI-H226 lung, 95.5%; with NCI-H322M lung it was 49.5%; with HOP-62 NSCLC, 74%; in the assay on NCI-H460 lung it was -64.5% (active); in the assay on NCI-H522 lung, 52.3%. Besides, the growth is 40.2% with A549/ATCC NSCLC, 16.8% with 786-0 renal and -81.4% (active) with COLO 205 colon.
Consider `Clc1ccc(-c2c3ccc(=[N+]4CCCCC4)cc-3oc3cc(N4CCCCC4)ccc23)cc1`, for which the growth with NCI-H23 lung was -85.2% (active); in the assay with NCI-H226 lung, -87.6% (active); with NCI-H322M lung it was -88.4% (active); in the assay on HOP-62 NSCLC, -89% (active); with NCI-H460 lung, -76.2% (active); in the assay on HOP-92 NSCLC it was -70.1% (active). Besides, the growth in the assay with NCI-H522 lung is -87.7% (active); with A549/ATCC NSCLC, -67.4% (active); in the assay with 786-0 renal it was -96.5% (active); with COLO 205 colon, -71.1% (active).
For `COC(=O)[C@]12CC[C@@H](C)[C@H](C)[C@@H]1C1=CC[C@@H]3[C@@]4(C)C(C=O)=C[C@@](C)(COS(C)(=O)=O)[C@@H]4C(=O)C[C@@]3(C)[C@]1(C)CC2`, the growth was 35.3% in the assay on NCI-H23 lung; 67.2% in the assay with NCI-H226 lung; 89.2% with NCI-H322M lung; 41.7% with HOP-62 NSCLC; 42.4% in the assay on NCI-H460 lung; 39.8% with HOP-92 NSCLC. Moreover, the growth in the assay on NCI-H522 lung is 22.2%; in the assay with A549/ATCC NSCLC, 27.6%; in the assay on 786-0 renal it was 40.7%; with COLO 205 colon, 32.1%.
Turning to `CC(C)(C)CC(C)(C)Nc1c(-c2ccncc2)nc2cnccn12`, the growth in the assay with NCI-H23 lung is 99.2%; in the assay with NCI-H226 lung, 90.3%; in the assay with NCI-H322M lung, 103%; in the assay with HOP-62 NSCLC, 104%; in the assay on NCI-H460 lung it was 105%; with HOP-92 NSCLC, 87.1%. Further, the growth with NCI-H522 lung was 87.1%; in the assay on A549/ATCC NSCLC, 96.4%; in the assay with 786-0 renal, 96.6%; in the assay on COLO 205 colon, 101%.
As to `COc1cc2c(cc1-c1c(C)noc1C)ncc1nc(C3CCCCC3)n(C3CCC(OC(F)F)CC3)c12` (configuration not stated), the growth with NCI-H23 lung was 40.8%; with NCI-H226 lung it was 62.2%; in the assay with NCI-H322M lung, 54.7%; with HOP-62 NSCLC, 38.3%; in the assay with NCI-H460 lung, 37.3%; in the assay on NCI-H522 lung, -12.2% (active). Moreover, the growth in the assay on A549/ATCC NSCLC is 25.3%; with 786-0 renal it was 41.4%; in the assay on COLO 205 colon it was 1.16% (active).
Turning to `CN(C)CCC=C1c2ccccc2C(C)(C)c2ccccc21`, the growth with NCI-H23 lung was 65.8%; in the assay with NCI-H226 lung it was 122%; in the assay on NCI-H322M lung it was 99.1%; in the assay with HOP-62 NSCLC it was 64.5%; with NCI-H460 lung, 85.6%; in the assay with HOP-92 NSCLC, 36.7%. Further, the growth with NCI-H522 lung is 76.5%; in the assay on A549/ATCC NSCLC it was 88.9%; in the assay with 786-0 renal it was 67.4%; with COLO 205 colon it was 68.7%.
As to `COc1ccc(C(=NN=C(N)N)c2ccc(OC)cc2)cc1`, the growth is 41.3% in the assay with NCI-H23 lung; 50.3% in the assay on NCI-H226 lung; 49% with NCI-H322M lung; 36.6% with HOP-62 NSCLC; 29.8% with NCI-H460 lung; 34% with NCI-H522 lung. For the same molecule, the growth in the assay on A549/ATCC NSCLC is 46.1%; in the assay on 786-0 renal, 45.4%; in the assay on COLO 205 colon, -7.03% (active).
On to `COc1cc(N=Nc2ccc(N)cc2)c(OC)cc1N=Nc1ccccc1.[Cl][Zn][Cl]`, for which the growth in the assay on NCI-H23 lung was 89%; in the assay on NCI-H226 lung, 104%; in the assay on NCI-H322M lung it was 78.2%; in the assay on HOP-62 NSCLC it was 86.5%; in the assay with NCI-H460 lung, 109%; in the assay on NCI-H522 lung, 108%. Moreover, the growth in the assay with A549/ATCC NSCLC was 110%; in the assay with 786-0 renal, 110%; in the assay on COLO 205 colon, 102%.
As for `COC(=O)[C@]12CC[C@@H](C)[C@H](C)[C@@H]1C1=CC[C@@H]3[C@@]4(C)C(C=O)=C[C@@](C)(COC(=O)c5ccco5)C4=CC[C@@]3(C)[C@]1(C)CC2`, the growth in the assay with NCI-H23 lung was 8.23% (active); with NCI-H226 lung, 19.1%; in the assay on NCI-H322M lung, 39.6%; in the assay with HOP-62 NSCLC it was 7.71% (active); in the assay with NCI-H460 lung, 2.11% (active); with NCI-H522 lung, -6.14% (active). Moreover, the growth in the assay on A549/ATCC NSCLC is 8.76% (active); with 786-0 renal, -8.17% (active); with COLO 205 colon, -55.8% (active).
With `C=C(C)[C@@H]1CC[C@]2(C)[C@H](CC=C3[C@@H]4CC(C)(C)CC[C@]4(C(N)=O)CC[C@]32C)[C@@]1(C)CCC#N`, the growth with NCI-H23 lung is 27.9%; with NCI-H226 lung, 49.7%; in the assay on NCI-H322M lung it was 72.1%; in the assay on HOP-62 NSCLC, 56.7%; with NCI-H460 lung, 12.8%; in the assay on NCI-H522 lung, 7.77% (active). In addition, the values for the growth with A549/ATCC NSCLC, in the assay on 786-0 renal and with COLO 205 colon were 17.6%, 26.1% and -12.1% (active), respectively.
